In PubChem BioAssay (Tox21):
Records with an inconclusive call do not appear. Active and inactive are the calls of the source. Calls follow the shape of the dose curve; as a rule, active = well fitted curve in the direction sought with a large enough effect in the repeat runs; inconclusive = weak or mixed curves; inactive = no such curve, though single readings can be large; an effect the other way counts as inactive or inconclusive.

What was measured:
[1] = A CellTox Green Cytotoxicity Assay to monitor cytotoxicity in HEK293 cells - 40 hour (AID 1224871); also: nearly all actives have a fitted effect of over 45% in size
Summary of the method: (§1)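 Real-time, in one plate: 600 HEK293 cells/well with dead-cell DNA dye, pinned compound after 5 h, 37 C incubation over 40 h; viable cells give no appreciable fluorescence.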

[2] = qHTS RealTime-Glo MT Cell Viability Assay in HEK293 cells - 16 hour (AID 1224872); also: top concentration of the series differs between compounds; nearly all actives have a fitted effect of over 50% in size
Summary of the method: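 Cells + reagent dispensed (600 cells/well, HEK293) → 5 h at 37 C/5% CO2 → 23 nL compound in DMSO pinned → 40 h at 37 C → luminescence read at 0, 8, 16, 24, 32, 40 h.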

[3] = qHTS RealTime-Glo MT Cell Viability Assay in HepG2 cells - 8 hour (AID 1224873); also: nearly all actives have a fitted effect of over 55% in size
Summary of the method: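 Real-time viability: cells seeded at 600 per well together with NanoLuc and cell-permeant prosubstrate, compounds added after 5 h incubation. Luminescence tracked at 0, 8, 16, 24, 32 and 40 h of exposure.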

[4] = qHTS RealTime-Glo MT Cell Viability Assay in HEK293 cells - 40 hour (AID 1224874); details: RealTime-Glo luminescence; max response: stronger effect = lower value; also: nearly all actives have a fitted effect of over 50% in size
Summary of the method: (§2)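 Kinetic, non-lysing viability readout. Seed HEK293 (600/well) with reagent, incubate 5 h at 37 C/5% CO2, pin 23 nL compound in DMSO, incubate at 37 C, read luminescence at 0, 8, 16, 24, 32, 40 h.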

[5] = A CellTox Green Cytotoxicity Assay to monitor cytotoxicity in HEK293 cells - 24 hour (AID 1224875); also: series mostly up to about 77 µM; nearly all actives have a fitted effect of over 45% in size
Summary of the method: as §1

[6] = A CellTox Green Cytotoxicity Assay to monitor cytotoxicity in HepG2 cells - 16 hour (AID 1224876); also: nearly all actives have a fitted effect of over 45% in size
Summary of the method: (§3)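 Cytotoxicity was tracked as dead-cell DNA fluorescence in HepG2 cells treated with test compounds at 37 C; each time-point value comes from one kinetic series spanning 0, 8, 16, 24, 32 and 40 h.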

[7] = qHTS RealTime-Glo MT Cell Viability Assay in HepG2 cells - 32 hour (AID 1224877); also: nearly all actives have a fitted effect of over 55% in size
Summary of the method: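 Real-time, nonlytic viability: 600 HepG2 cells/well mixed with NanoLuc enzyme plus prosubstrate; 5 h settle, compound (DMSO) added by pintool; luminescence monitored over 40 h at 37 C.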

[8] = A CellTox Green Cytotoxicity Assay to monitor cytotoxicity in HepG2 cells - 24 hour (AID 1224878); also: nearly all actives have a fitted effect of over 45% in size
Summary of the method: as §3

[9] = A CellTox Green Cytotoxicity Assay to monitor cytotoxicity in HepG2 cells - 40 hour (AID 1224879); also: nearly all actives have a fitted effect of over 40% in size
Summary of the method: as §3

[10] = qHTS RealTime-Glo MT Cell Viability Assay in HEK293 cells - 0 hour (AID 1224880)
Summary of the method: as §2
% is scaled to controls: 0 for no effect and ±100 for the full control effect.

COc1ccc(CN2CCNCC2)c(OC)c1OC
inactive: Potency [1] | Potency [2] | outcome [3] | max response [4] 5.58% | Potency [5] | Potency [6] | Potency [7] | Potency [8] | Potency [9] | outcome [10]

CC1N=C(N)OC1c1ccccc1 (configuration not stated)
inactive: Potency [1] | Potency [2] | outcome [3] | max response [4] -2.35% | Potency [5] | Potency [6] | Potency [7] | Potency [8] | Potency [9] | outcome [10]

CCCCOC(C)=O
inactive: Potency [1] | Potency [2] | outcome [3] | max response [4] 8.22% | Potency [5] | Potency [6] | Potency [7] | Potency [8] | Potency [9] | outcome [10]

NC1(c2ccccc2)CCCCC1
inactive: Potency [1] | Potency [2] | outcome [3] | max response [4] -3.55% | Potency [5] | Potency [6] | Potency [7] | Potency [8] | Potency [9] | outcome [10]

O=C(O)c1c(Cl)ccc2cc(Cl)cnc12
inactive: Potency [1] | Potency [2] | outcome [3] | max response [4] 17.7% | Potency [5] | Potency [6] | Potency [7] | Potency [8] | Potency [9] | outcome [10]

COc1cc(CCN)cc(OC)c1OC
inactive: Potency [1] | Potency [2] | outcome [3] | max response [4] -4.29% | Potency [5] | Potency [6] | Potency [7] | Potency [8] | Potency [9] | outcome [10]

CNC(=O)Oc1cc(C)c(N(C)C)c(C)c1
inactive: Potency [1] | Potency [2] | outcome [3] | max response [4] -10.9% | Potency [5] | Potency [6] | Potency [7] | Potency [8] | Potency [9] | outcome [10]

NCCOS(=O)(=O)O
inactive: Potency [1] | Potency [2] | outcome [3] | max response [4] 1.3% | Potency [5] | Potency [6] | Potency [7] | Potency [8] | Potency [9] | outcome [10]

CCCCCCCCSC(=O)Oc1cc(Cl)nnc1-c1ccccc1
inactive: Potency [1] | Potency [2] | outcome [3] | max response [4] 6.25% | Potency [5] | Potency [6] | Potency [7] | Potency [8] | Potency [9] | outcome [10]

O=C(O)C(F)(F)C(F)(F)C(F)(F)C(F)(F)C(F)(F)C(F)(F)F
inactive: Potency [1] | Potency [2] | outcome [3] | max response [4] -16.5% | Potency [5] | Potency [6] | Potency [7] | Potency [8] | Potency [9] | outcome [10]

CCOc1cc(OP(=S)(OC)OC)nc(CC)n1
inactive: Potency [1] | Potency [2] | outcome [3] | max response [4] 6.75% | Potency [5] | Potency [6] | Potency [7] | Potency [8] | Potency [9] | outcome [10]

CC(=O)CN(CC(C)=O)N=O
inactive: Potency [1] | Potency [2] | outcome [3] | max response [4] 5.04% | Potency [5] | Potency [6] | Potency [7] | Potency [8] | Potency [9] | outcome [10]

NC(=O)OCCCc1ccccc1
inactive: Potency [1] | Potency [2] | outcome [3] | max response [4] 2.14% | Potency [5] | Potency [6] | Potency [7] | Potency [8] | Potency [9] | outcome [10]

Cl/C=C/CCl
inactive: Potency [1] | Potency [2] | outcome [3] | max response [4] 7.85% | Potency [5] | Potency [6] | Potency [7] | Potency [8] | Potency [9] | outcome [10]

C[C@]12C=CC(=O)C=C1CC[C@@H]1[C@@H]2CC[C@@]2(C)[C@H]1CC[C@]2(C)O
inactive: Potency [1] | Potency [2] | outcome [3] | max response [4] -19.7% | Potency [5] | Potency [6] | Potency [7] | Potency [8] | outcome [10]

CCN(CC)CCOC(=O)C(O)(c1ccccc1)c1ccccc1
inactive: Potency [1] | Potency [2] | outcome [3] | max response [4] -0.657% | Potency [5] | Potency [6] | Potency [7] | Potency [8] | Potency [9] | outcome [10]

CS(=O)(=O)Cl
inactive: Potency [1] | Potency [2] | outcome [3] | max response [4] -0.619% | Potency [5] | Potency [6] | Potency [7] | Potency [8] | Potency [9] | outcome [10]

CN=CNc1ccc(C)cc1C
inactive: Potency [1] | Potency [2] | outcome [3] | max response [4] 5.53% | Potency [5] | Potency [6] | Potency [7] | Potency [8] | Potency [9] | outcome [10]

COc1cc(CC(C)N)cc(OC)c1OC (configuration not stated)
inactive: Potency [1] | Potency [2] | outcome [3] | max response [4] -3.07% | Potency [5] | Potency [6] | Potency [7] | Potency [8] | Potency [9] | outcome [10]

CC(C)N(Cc1ccccc1)C(=O)C(C)(C)C
inactive: Potency [1] | Potency [2] | outcome [3] | max response [4] -9.28% | Potency [5] | Potency [6] | Potency [7] | outcome [10]

CC(C)NCC(O)c1ccc([N+](=O)[O-])cc1 (configuration not stated)
inactive: Potency [1] | Potency [2] | outcome [3] | max response [4] 6.95% | Potency [5] | Potency [6] | Potency [7] | Potency [8] | Potency [9] | outcome [10]

CC(=O)OCC1=C(C(=O)O)N2C(=O)[C@@H](N)[C@H]2SC1
inactive: cytotoxicity increase [1] -4.55% [at 15.8 µM] | activity change, negative = cytotoxicity [2] 5.5% [at 15.8 µM] | viability change, negative = cytotoxic [3] 1.05% [at 15.8 µM] | max response [4] 21.8% | activity change [5] 11.8% [at 15.8 µM, stronger effect = higher value] | cytotoxicity increase [6] 0.706% [at 15.8 µM] | activity change, negative = cytotoxic [7] 0.0723% [at 15.8 µM] | cytotoxicity [8] 0.21% [at 15.8 µM] | cytotoxicity increase [9] -2.77% [at 15.8 µM] | activity change, negative = cytotoxicity [10] -1.9% [at 15.8 µM]

C=C(Cl)CSC(=S)N(CC)CC
inactive: Potency [1] | Potency [2] | outcome [3] | max response [4] -15% | Potency [5] | Potency [6] | Potency [7] | Potency [8] | Potency [9] | outcome [10]
